# Assay results published in PubChem BioAssay (NCI).
# This is part of a sample that, as a whole, favours compounds with a hit. Of some 83,000 tested, about 20% had one in any assay.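 In brief: 96-well plates, 48 h treatment, single concentration, percent growth endpoint.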 A number with no mark means an inactive call. Active and inactive are the calls of the source. Rule for the calls: active = growth percent below 10; inactive = the rest.
# Columns and labels:
# Test in all cases: NCI-60 one-dose screen, 48 h (100 = growth as untreated, 0 = no growth, -100 = all killed)
# Conditions in all cases: 10 µM unless noted
# [1] = test system: NCI-H23 lung
# [2] = test system: NCI-H226 lung
# [3] = test system: NCI-H322M lung
# [4] = test system: HOP-62 NSCLC
# [5] = test system: NCI-H460 lung
# [6] = test system: HOP-92 NSCLC
# [7] = test system: NCI-H522 lung
# [8] = test system: A549/ATCC NSCLC
# [9] = test system: 786-0 renal
# [10] = test system: COLO 205 colon
# [11] = test system: DU-145 prostate
# [12] = test system: K-562 leukemia
# [13] = test system: MALME-3M melanoma
# [14] = test system: MDA-MB-231 breast
# [15] = test system: RXF 393 renal
# [16] = test system: SF-268 CNS
# [17] = test system: SF-539 CNS
# [18] = test system: UACC-257 melanoma
# [19] = test system: SF-295 CNS
# [20] = test system: M14 melanoma
Structure (SMILES),growth [1],growth [2] [%],growth [3],growth [4],growth [5],growth [6],growth [7],growth [8],growth [9],growth [10],growth [11],growth [12],growth [13],growth [14],growth [15],growth [16],growth [17],growth [18] [%],growth [19],growth [20]
O=C1C=C(C(O)c2ccc(O)cc2)C(=O)c2ccccc21 (stereo unspecified),89.2%,112,95.2%,116%,107%,-2.83% (active),92.8%,104%,106%,100%,107%,97.2%,95.6%,83.5%,147%,108%,106%,107,,
COc1cc2ncnc(Nc3ccc(Oc4ccnc(C)c4)c(C)c3)c2cc1NC(=O)CC1CCSS1 (stereo unspecified),-49.5% (active),25.8,-49.6% (active),-50.7% (active),-53.1% (active),62.6%,-57.6% (active),-63.8% (active),52.5%,-81.1% (active),-7.01% (active),-50.9% (active),-27.5% (active),-27.8% (active),8.74% (active),-53.2% (active),1.45% (active),,-65.3% (active),-65.1% (active)
CCCCCCCC(=O)SCC/C=C/[C@@H]1CC(=O)NCc2cccc(n2)CN(Cc2ccc3ccccc3c2)CC(=O)N[C@@H](C(C)C)C(=O)O1,45.7%,67.5,40%,24%,27.6%,18.2%,66.1%,35.3%,72.1%,33.7%,51.4%,13.8%,8.13% (active),27.3%,20.3%,61.1%,59.1%,,9.4% (active),28.4%
O=C(NO)c1ccc(Cn2c(=O)n(CCc3ccc(O)cc3)c(=O)c3ccccc32)cc1,-8.51% (active),82.5,80.4%,68.1%,60.4%,80%,7.74% (active),84.2%,83.4%,19.6%,42.1%,24.9%,39.3%,39.1%,29.8%,59.2%,3.09% (active),,79.1%,36.9%
O=C1CNCCN1,96.4%,97.1,106%,114%,105%,105%,90.9%,93.4%,100%,122%,107%,101%,104%,97.9%,98.5%,107%,95.8%,,97.4%,105%
COC(=O)[C@]12CC[C@@H](C)[C@H](C)[C@@H]1C1=CC[C@@H]3[C@@]4(C)C=C(O)C(=O)C(C)=C4CC[C@@]3(C)[C@]1(C)CC2,22.1%,22.4,82.6%,56.4%,46.8%,26.4%,-14.1% (active),39.5%,68%,37.1%,54.4%,19.3%,86.2%,5.7% (active),27.6%,60%,32.3%,,34.7%,24.9%
Cc1ccc(N(CC(=O)Nc2ccc(S(=O)(=O)N3CCC(N4CCCC4)CC3)cc2)S(=O)(=O)c2ccc(Cl)cc2)cc1,77.6%,64.7,22.5%,67.6%,-58.5% (active),50.9%,44.2%,20.2%,-70.5% (active),-60.5% (active),9.76% (active),-44.9% (active),-81.2% (active),-42.9% (active),-70.8% (active),34.8%,-89.7% (active),,-64.5% (active),-68.8% (active)
Cn1c2ccccc2c2c3c(c4c5cccnc5[nH]c4c21)C(=O)N(O)C3=O,15.1%,74.3,62.6%,15.3%,14.7%,78.9%,47.6%,62.3%,36.6%,22.4%,26.5%,29.8%,58.2%,68.8%,59.5%,38.2%,16.6%,,37.6%,20.5%
